Sampled rows, rich in hits. Any-hit rate of the full collection: about 1.5%.
eLon inh = inhibitors of E. coli Lon protease. actives 0.42% (n = 360,000). purified E. coli Lon protease, fluorescence polarization. AID 602123. inhibition, % at 7.94 µM; in the data active = inhibition above about 13%, passing the limit was not always enough;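 also: 0% = enzyme with probe and DMSO and 100% = no enzyme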
Target sequence (P0A9M0 whole entry, looked up): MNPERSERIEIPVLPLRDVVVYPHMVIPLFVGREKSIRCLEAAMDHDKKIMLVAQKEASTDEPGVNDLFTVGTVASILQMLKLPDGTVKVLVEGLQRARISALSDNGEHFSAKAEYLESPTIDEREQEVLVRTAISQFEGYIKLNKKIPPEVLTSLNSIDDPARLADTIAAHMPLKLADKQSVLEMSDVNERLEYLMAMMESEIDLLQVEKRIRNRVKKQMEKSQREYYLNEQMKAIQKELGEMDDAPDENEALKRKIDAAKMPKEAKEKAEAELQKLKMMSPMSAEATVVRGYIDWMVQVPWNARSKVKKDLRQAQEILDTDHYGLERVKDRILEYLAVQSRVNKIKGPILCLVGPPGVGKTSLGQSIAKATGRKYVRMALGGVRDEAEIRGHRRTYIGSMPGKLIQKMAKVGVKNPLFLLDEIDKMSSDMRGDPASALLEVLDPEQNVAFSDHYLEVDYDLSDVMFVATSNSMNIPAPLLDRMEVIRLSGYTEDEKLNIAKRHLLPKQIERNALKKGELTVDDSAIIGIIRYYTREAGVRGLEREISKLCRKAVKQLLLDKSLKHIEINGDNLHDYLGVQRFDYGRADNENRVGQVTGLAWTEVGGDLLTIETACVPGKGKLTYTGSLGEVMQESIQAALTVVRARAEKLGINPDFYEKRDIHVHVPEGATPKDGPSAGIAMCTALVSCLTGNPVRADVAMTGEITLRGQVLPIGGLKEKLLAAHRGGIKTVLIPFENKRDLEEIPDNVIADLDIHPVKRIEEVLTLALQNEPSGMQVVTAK
MEX-5 binding = C. elegans MEX-5 TCR-2 RNA binding activity; Q9XUB2; MEX-5/FITC-TCR2 RNA binding, fluorescence polarization; hits give low values; activity score (negative = inhibition of binding), % at 10 µM; actives 0.38% (n = 300,000); AID 1832;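 active = inhibition past about -25% in most replicates, and total fluorescence under double the plate's negative control median, limit read from the data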;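 also: 0% = DMSO and -100% = 5 µM competing unlabeled TCR2 RNA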
GLD-1 TGE inh = GLD-1-TGE RNA interaction inhibition (C. elegans); purified GLD-1 + fluorescein TGE RNA, fluorescence polarization; actives 0.44% (n = 320,000); inhibition, % at 5.96 µM;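 active = percent inhibition above a per-plate cutoff, the plate mean of test compounds plus 3 SD, cut at about 30% in these data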;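 also: 0% = DMSO wells with GLD-1 and probe and 100% = wells lacking GLD-1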
Bcl-xL primary = Bcl-xL (human) inhibition; inhibition, % at 10.9 µM; Q07817; GST-Bcl-xL / FITC-Bim BH3 peptide fluorescence polarization; actives 0.7% (n = 320,000);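 active = inhibition above the mean of all tested compounds plus 3 SD, cutoff set per campaign, cut at about 30% in these data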;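 also: 0% = DMSO wells and 100% = unlabeled Bim-BH3 peptide competitor; inhibitors lower millipolarization by displacing the labeled peptide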
EBV gp42 inh = blocks Epstein-Barr virus glycoprotein 42 binding | Q1HVG2 | Fluorescence polarization binding assay, mP read-out | inhibition, % (tested at 21.74 µM) | actives 0.42% (n = 220,000) | AID 1085; in the data active = inhibition above about 50%
MCL1-BIM inh = MCL1-BIM-BH3 interaction inhibition (human); Q07820; GST-MCL1 / FITC-Bim-BH3 fluorescence polarization; inhibition, % at 10.9 µM; actives 0.68% (n = 320,000);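 active = inhibition above the mean inhibition of all tested compounds plus 3 SD, set per campaign, cut at about 40% in these data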;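 also: 0% = DMSO wells and 100% = unlabeled Bim-BH3 peptide control; higher means more loss of mP so more displacement of Bim peptide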
E coli Lon conf = confirmation of E. coli Lon protease inhibitors | shares compounds with eLon inh | purified E. coli Lon, fluorescence polarization | inhibition, % at 7.94 µM | actives 31% (n = 1,400); in the data active = inhibition above about 16%;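 also: 0% = enzyme with probe and DMSO and 100% = no enzyme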
* hit, by the source's call; i = inactive; ? = inconclusive; . = no result shown; + = active, no number.

SMILES | eLon inh | MEX-5 binding | GLD-1 TGE inh | Bcl-xL primary | EBV gp42 inh | MCL1-BIM inh | E coli Lon conf
COc1ccccc1CNC(=O)c1ccc2nc(N3CCOCC3)sc2c1 | 2 | 2 | 4 | 4 | . | -4 | .
COc1cccc2c1C(=O)c1c(O)c3c(c(O)c1C2=O)CC(O)(C(C)=O)CC3OC1CC(N(C)C)C(O)C(C)O1 (configuration not stated) | + | . | . | . | . | . | +
COc1ccc([C@H]2C[C@@H](O)[C@H](n3cc(C4CC4)nn3)CN2Cc2cccs2)cc1 | -5 | . | . | . | . | . | .
CC1(OC(=O)c2ccco2)C(=O)C=C2C=C(c3ccc(C#N)cc3)OC=C2C1=O (configuration not stated) | . | -20 | 13 | 12 | . | 19 | .
Cc1ccc(N(CC(=O)NC2CCCCC2)C(=O)CNC(=O)c2cccs2)cc1 | -11 | 2 | -1 | 0 | . | 2 | .
O=C1CCCCN1CCc1c[nH]c2ccccc12 | 14* | -1 | 6 | 2 | -6 | -3 | -2
CC(=O)N(C(C)=O)N1C(=O)c2cccc3c(N4CCOCC4)ccc(c23)C1=O | 39* | ? | 33* | 43* | -22 | 28 | 21*
Cn1c2nc(=O)n(-c3ccccc3)c(=O)c-2nc2c1CCCC2 | 123* | . | . | . | . | . | 77*
S=c1[nH]nc(-c2ccc3ccccc3n2)n1-c1ccc2ncccc2c1 | 20* | 1 | -5 | -13 | 22 | 4 | 9
Cn1c(=O)c2c(-c3ccccc3)n(-c3cccc(O)c3)cc2n(C)c1=O | 18* | . | . | . | . | . | 6
CCNC(=S)N=Nc1c(O)[nH]c2ccc(C(C)C)cc12 | 23* | -3 | 13 | 6 | 5 | 13 | 20*
CCCCC1=CC2=CC(=O)C(C)(OC(=O)c3cccs3)C(=O)C2=CO1 (configuration not stated) | -20 | -12 | 30 | 27 | . | 39 | .
CN(C)CCCN1C(=O)c2cccc3c(Br)ccc(c23)C1=O | 31* | ? | 22 | 35* | 77* | 39 | 68*
O=C(CCNC(=O)C1CCN(S(=O)(=O)c2ccc(F)cc2)CC1)NCc1ccccc1Cl | 17* | 0 | 3 | 0 | . | 3 | -11
COc1ccc(C(=O)NCCCNC(=O)c2ccccn2)cc1 | 0 | 1 | 3 | 1 | . | 0 | .
COCCn1nnnc1CN(Cc1ccco1)Cc1cc2cc3c(cc2[nH]c1=O)OCO3 | 23* | 1 | -9 | -5 | -16 | -3 | 6
O=c1c2c(ncn2C2CCCC2)n(Cc2ccccc2)c(=O)n1CCOc1ccccc1 | -10 | 1 | 1 | -1 | -17 | 4 | .
Cc1ccc(/C=C2/SC(=O)NC2=S)o1 | 89* | . | . | . | 41 | . | 107*
C=CCN(C(=O)CNC(=O)c1ccco1)C(C(=O)NC1CCCCC1)c1cccnc1 (configuration not stated) | 4 | -5 | 2 | 7 | . | 0 | .
C[C@@]12CCC3[C@@](CCC4[C@@]3(C)CCC[C@@]4(C)C(=O)N3CCCCC3)(CC1=O)C2 (some centres not stated) | 28* | . | 8 | 2 | . | 0 | 7
CN(CCc1ccccc1)C(C(=O)Nc1ccc2c(c1)OCCO2)C1CC1 (configuration not stated) | -16 | . | . | . | . | . | .
NNC(=O)CSc1ncc(-c2ccccc2)[nH]1 | 15* | 1 | -5 | -1 | -8 | 5 | -4
O=C1Nc2ccc(F)cc2C12Nc1ccccc1-c1nnc(SCc3ccccc3)nc1O2 (configuration not stated) | -1 | 1 | 6 | 8 | -17 | -5 | .
Cn1c(-c2ccc(F)cc2)cnc1SCC(=O)N1CCCc2ccccc21 | 19* | 0 | 3 | 4 | 2 | -9 | 2
Nc1ccccc1C(=O)NN=Cc1cccnc1 | 21* | . | . | . | . | . | -10
SMILES | eLon inh | MEX-5 binding | GLD-1 TGE inh | Bcl-xL primary | EBV gp42 inh | MCL1-BIM inh | E coli Lon conf
Cc1nc2cc(C(=O)O)ccc2n1C1CCCCC1 | -8 | -2 | 2 | 0 | -16 | 5 | .
COC(=O)CCC(=O)OC1(C)C(=O)C=C2C=C(C3CC3)N(CCCCO)C=C2C1=O (configuration not stated) | -20 | 1 | 16 | 22 | -2 | 19 | .
O=C(Nc1ccc(Cl)c(Cl)c1)c1ccc(Cn2c(=O)[nH]c3ccsc3c2=O)cc1 | 27* | -2 | 0 | 2 | -12 | 5 | 15
Cc1c(C(=O)Nc2c(C)n(C)n(-c3ccccc3)c2=O)oc2ccc(Cl)cc12 | -4 | 0 | 3 | 2 | . | 15 | .
CCCOc1ccc(S(=O)(=O)N2CCCC2)cc1[N+](=O)[O-] | -12 | 1 | 0 | -2 | -11 | -5 | .
O=C(CNC(=O)c1cccc(F)c1)N/N=C/C=C/c1ccccc1 | 17* | -1 | -4 | 2 | -5 | 1 | 3
Oc1ccc(N2Cc3ccccc3C2)cc1 | 37* | -2 | 7 | 10 | . | -2 | -11
COc1cc(/C=C2/SC(=S)N(CC(=O)O)C2=O)ccc1OCC(=O)Nc1ccc(C)c(C)c1 | -9 | -4 | -12 | -1 | . | 1 | .
O=C(CNC1CCCCC1)Nc1cccc(C(F)(F)F)c1 | -13 | 1 | 0 | 4 | . | 7 | .
COc1ccc(N2CCN(C(=O)CN3C(=O)c4ccccc4S3(=O)=O)CC2)cc1 | 20* | -1 | 1 | 5 | -4 | -3 | -8
O=C1c2cccc3c([N+](=O)[O-])ccc(c23)C(=O)N1c1ccccn1 | 27* | -8 | 20 | 25 | 16 | 24 | 20*
Cc1cc(C)nc(SCC(=O)NC(=O)c2ccccc2O)n1 | -6 | . | -2 | . | . | . | .
O=C(O)c1csc(-c2ccc(Cl)cc2)n1 | 16* | -1 | 1 | 5 | -17 | 2 | -1
Fc1ccccc1CNc1nc(NCC2CC2)nc2ccsc12 | 12* | . | . | . | . | . | -6
CCOC(=O)NC(=O)/C(C#N)=C\Nc1ccc(Cl)cc1Cl | 1 | -1 | 2 | 2 | -1 | 0 | .
Cn1c(CNc2ccc(Cl)cc2)nnc1SCc1ccccc1 | + | -1 | -1 | 4 | -9 | 7 | 2
COc1ccc(CCN2C(=O)CC(N3CCN(S(=O)(=O)c4ccccc4)CC3)C2=O)cc1 (configuration not stated) | 12* | -2 | -1 | 6 | -2 | 8 | -8
Cc1ccc(N(CC(=O)NC2CCCC2)C(=O)CNC(=O)c2cccs2)cc1C | 19* | 0 | -8 | 0 | . | -1 | -16
CCOCCCNC(=O)C(NC(=O)CNC(C)=O)c1ccc(Cl)cc1 (configuration not stated) | -2 | -3 | 0 | 3 | -11 | 2 | .
CCCCNc1ccc2c3c(cccc13)C(=O)N(CCCC)C2=O | 135* | ? | . | . | 181* | . | i

Assay outcomes as filed in PubChem.
